Inconclusive results are not listed. Activity calls are given as the source filed them. The call rests on the fitted dose curve; in most records, active means well fitted inhibition curve with a large enough effect; inconclusive means small, poorly fitted or top-dose-only effect; inactive means no such curve, though single readings can be large or run the other way.

The values that follow come from PubChem BioAssay (NCATS).
Potency means the concentration at half of the fitted maximal effect.

Cytochrome P450 2C9 (Homo sapiens), sequence (P11712 whole entry, looked up): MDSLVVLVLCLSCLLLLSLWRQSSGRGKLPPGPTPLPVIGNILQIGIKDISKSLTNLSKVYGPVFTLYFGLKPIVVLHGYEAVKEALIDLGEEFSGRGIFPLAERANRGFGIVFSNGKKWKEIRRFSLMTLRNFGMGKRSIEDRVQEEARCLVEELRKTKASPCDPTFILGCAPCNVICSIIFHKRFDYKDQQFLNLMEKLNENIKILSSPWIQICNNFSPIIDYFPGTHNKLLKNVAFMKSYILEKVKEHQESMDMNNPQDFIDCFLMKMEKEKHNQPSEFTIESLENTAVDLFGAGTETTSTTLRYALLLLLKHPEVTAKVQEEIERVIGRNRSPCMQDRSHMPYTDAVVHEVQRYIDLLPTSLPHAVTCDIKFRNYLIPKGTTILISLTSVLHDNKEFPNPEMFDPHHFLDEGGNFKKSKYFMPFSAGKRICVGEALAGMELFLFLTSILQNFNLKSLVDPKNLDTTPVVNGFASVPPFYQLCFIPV

This assay deals with Cytochrome P450 2C9 (Homo sapiens) (UniProt P11712). The assay can be described thus: qHTS Assay for Inhibitors and Substrates of Cytochrome P450 2C9 (AID 883). Further: nearly all actives have a fitted effect of over 60% in size. Conditions: recombinant CYP2C9, luciferin-H luminescence, 60 min; series mostly up to 11.4 µM. The protocol:
NIH Molecular Libraries Screening Centers Network [MLSCN] NIH Chemical Genomics Center [NCGC] MLSCN Grant: None NCGC Assay Overview: The P450 gene superfamily is involved in the metabolism and clearance of xenobiotics. This assay used human CYP2C9 to measure the hydroxylation of deoxyluciferin (Luciferin-H; P450 Glo-Buffer) to luciferin. The luciferin is then measured by luminescence after the addition of a luciferase detection reagent. Luciferin-H concentration in the assay was equal to its Michaelis constant KM for CYP2C9. Inhibitors and some substrates limit the production of luciferin, and decrease measured luminescence.
NCGC Assay Protocol Summary: Two uL of enzyme and substrate mix (final concentrations: 10nM CYP2C9, 100uM Luciferin-H, 25mM KPO4) were dispensed into a white, solid bottom 1536-well microtiter plate. 23nL of compound was transferred by a pin tool. The plate was incubated at 37C for 10 min. Two uL of an NADPH regeneration solution (Promega supplied reagent) was dispensed and the reaction was allowed to continue for 60 min at 37C. Then the reaction was stopped by reconstituted P450 Glo-Buffer. After another 20 min of incubation the plate was read on the ViewLux (Perkin Elmer) at 60 sec exposure and 2x2 binning. This protocol was carried out with Promega-Glo reagents and further information can be found at http://www.promega.com/tbs/tb325/tb325.pdf. Data were normalized to the to AC100 inhibition (57uM sulphaphenazole). Keywords: P450, CYP2C9, Luciferase, MLSMR, MLSCN, NIH Roadmap, qHTS, NCGC
(Quantitative high-throughput screening tests each substance at several concentrations.)
Turning to `Cc1ccc(C2=C(Cl)C(=O)C(c3ccc(C)cc3)=C(Cl)C2=O)cc1`, the Potency was 1.58 µM (active). In the case of `Cc1c2cnccc2c(C)c2c1c1ccccc1n2CCOC(=O)c1ccccc1` it was 3.16 µM (active); in that of `NNC(=O)CCc1ccc2ccc3ccccc3c2c1`, 1.58 µM (active); in that of `CCn1cc(C(=O)O)c(=O)c2ccc(Cc3ccccc3)nc21`, “inactive”. In the case of `Clc1ccc(CN2CCCN(Cc3ccc(Cl)cc3)C2c2cc3ccccc3c3ccccc23)cc1` it was “inactive”. Then `O=c1cnc2cnc(Oc3ccccc3)nc2n1CCc1ccccc1`, with 3.16 µM (active); and `NS(=O)(=O)c1cc(Br)c(N=Nc2ccc(O)c3ncccc23)c(Br)c1`, with “inactive”; and `COc1ccc([C@@H](C)c2cc3c(cc2O)OCO3)cc1`, with 1.58 µM (active). On to `Cc1cc(O)c(C(C)C)cc1N=Cc1ccccc1O`, for which the Potency was 0.631 µM (active). Regarding `Cc1cc(O)c(C(C)C)cc1C1(c2cc(C(C)C)c(O)cc2C)OC(=O)c2ccccc21`, the Potency was 0.316 µM (active). Then `CCCCC[C@@H](O)[C@@H]1C(=O)O[C@@H](C)[C@@H](O)\C=C/C=C\C=C/C=C\C=C(\C)[C@H](O)C[C@H](O)C[C@H](O)C[C@H](O)C[C@H](O)C[C@H](O)C[C@@H]1O`, with “inactive”; and `N#C[C@H](c1ccccc1)N1CCCN([C@@H](C#N)c2ccccc2)C1c1ccccc1O` (stereo not given in full), with 3.16 µM (active); and `N=C(N)SCCN1CCCCC1`, with “inactive”.

Take `O=[N+]([O-])c1ccc2c(N=Nc3ccc4ccccc4c3O)c(O)cc(S(=O)(=O)O)c2c1`: the Potency was 3.16 µM (active). In the case of `Oc1c(C(O)(c2ccccc2)c2ccc3ccccc3c2O)ccc2ccccc12` it was 0.794 µM (active). Then `BrC(c1cccc2ccccc12)c1cccc2ccccc12`, with 3.16 µM (active). Then `COc1cccc2[nH]c(-c3ccccn3)nc12`, with “inactive”; and `Oc1ccc2ccccc2c1Cc1c(O)ccc2ccccc12`, with 2 µM (active); and `COc1ccc2c(Cc3c4ccccc4cc4ccccc34)cncc2c1O`, with “inactive”. With `Nc1c(S(=O)(=O)O)cc(Nc2cccc(S(N)(=O)=O)c2)c2c1C(=O)c1ccccc1C2=O`, the Potency was 3.16 µM (active). Then `Cc1cc(C)cc(C(=N)c2ccccc2Cc2cccc3ccccc23)c1`, with “inactive”; and `C[C@H]1C[C@@H]2[C@H]3CCC4=CC(=O)C=C[C@@]4(C)[C@]3(Cl)[C@@H](Cl)C[C@]2(C)[C@]1(O)C(=O)COP(=O)(O)O`, with “inactive”. Then `O=C(O)CC(CC(=O)O)n1cccc1`, with “inactive”; and `O=S(=O)(O)c1cc(O)c2c(N=Cc3ccccc3O)cc(S(=O)(=O)O)cc2c1`, with 3.16 µM (active). As to `COc1ccc([C@@H](Nc2ncccn2)c2cc3c(cc2O)OCO3)cc1`, the Potency is 3.16 µM (active).

For `O=[N+]([O-])c1ccc(Nc2nc3ccccc3s2)cc1`, the Potency is 1.26 µM (active).

`O=C1C(Cl)=C(Nc2ccc(S(=O)(=O)Nc3ccccn3)cc2)C(=O)c2ccccc21`: the Potency is 2 µM (active).

`COc1c(NC(C)=O)c2ccccc2c2ccccc12`: the Potency result was “inactive”. In the case of `COCCn1c(=O)c(-c2cccc(C#N)c2)nc2cnc(N3CCNCC3)nc21` it was 3.98 µM (active). In the case of `CC(C)CO[C@H](c1ccc2c(c1)OCO2)[C@H](C)Br` it was 2 µM (active). In the case of `N[C@@H](C(=O)O)[C@H](O)C(=O)O` it was “inactive”. In the case of `CCCCSCc1nc2nc(Cl)c(Cl)nc2[nH]1`, the Potency is 0.501 µM (active). Then `Oc1cccc2ccc(SSc3ccc4cccc(O)c4n3)nc12`, with 1.58 µM (active); and `Oc1ccc(Cl)cc1Cc1cc(Cl)cc(Cc2cc(Cl)ccc2O)c1O`, with 2.51 µM (active); and `c1ccc(CNCCN2CCNCC2)nc1`, with “inactive”. Then `CC1=CC(C)(C)Nc2ccc(CSc3ccccc3)cc21`, with 0.199 µM (active); and `O=C(O)C(=Cc1ccc(-c2ccccc2)cc1)C(=O)O`, with “inactive”. In the case of `Clc1ccc(CSCCc2ccncc2)cc1Cl` it was 0.0794 µM (active); in that of `FC(F)(F)c1nc2nc(Cl)c(Cl)nc2n1CCCN1CCOCC1`, 2.51 µM (active); in that of `Nc1nc(N)nc(CCCCc2nc(N)nc(N)n2)n1`, “inactive”.
